Rows were chosen to be rich in hits. Some 2.2% of all compounds tested hit in one or more screens of this group.
Abeta rescue – restores growth of yeast expressing A-beta42 peptide | yeast expressing A-beta42, growth rescue, OD600, 48 h; response scale: 0% DMSO, 100% iron-clioquinol control | Potency, µM (series often up to 46.1 µM), actives largely listed as activators | hit rate 0.063% among 410,000 | AID 1347071; note: nearly all actives have a fitted effect of over 55% in size
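Yeast growth medium received pinned compounds, then yeast cells expressing toxic A-beta were added; plates incubated at 30 C for 48 hr. Growth read as absorbance at 600 nm, normalized to DMSO and equimolar FeCl3 plus clioquinol controls.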
Mito fusion yeast – blocks mitochondrial division or promotes mitochondrial fusion | S. cerevisiae fusion-defective mutant growth rescue, CellTiterGlo 48 h | Potency, µM (titrated, usually from 46.1 µM), actives largely listed as activators | hit rate 0.23% among 320,000 | AID 485298; note: nearly all actives have a fitted effect of over 45% in size
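Compounds are tested for their ability to restore growth of mitochondrial fusion-defective yeast strains at non-permissive 37C in YPEG medium over 48 hours. Viability is quantified by luciferase luminescence.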
ERG Ets-DNA blk – inhibitors of human ERG Ets domain-DNA interaction. hit rate 0.028% among 370,000. Potency, µM (titrated, usually from 76.9 µM), hits mostly inhibitors. P11308. fluorescence polarization, His-ERG Ets domain / labelled DNA. AID 624246; active = well fitted inhibition curve with a large enough effect in the polarisation, with a control signal flat; the % refers to the polarisation;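 note: polarization taken with two DNA probes labelled with fluorescein and Texas red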
Target sequence (P11308 whole entry, looked up, the tested form may be a part): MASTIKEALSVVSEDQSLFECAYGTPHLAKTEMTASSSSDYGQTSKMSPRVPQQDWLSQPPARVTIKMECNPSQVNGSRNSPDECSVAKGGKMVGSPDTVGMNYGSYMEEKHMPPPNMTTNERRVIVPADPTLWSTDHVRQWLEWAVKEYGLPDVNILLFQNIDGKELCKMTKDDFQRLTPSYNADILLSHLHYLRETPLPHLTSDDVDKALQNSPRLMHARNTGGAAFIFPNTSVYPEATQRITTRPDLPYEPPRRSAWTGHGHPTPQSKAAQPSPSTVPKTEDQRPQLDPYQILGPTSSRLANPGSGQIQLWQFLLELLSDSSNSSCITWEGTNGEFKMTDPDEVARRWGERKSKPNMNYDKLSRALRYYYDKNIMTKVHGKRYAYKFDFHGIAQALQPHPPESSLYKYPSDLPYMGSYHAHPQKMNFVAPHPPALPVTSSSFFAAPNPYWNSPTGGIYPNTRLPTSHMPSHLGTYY
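His-tagged ERG Ets domain (1 uM in the protein solution; 300mM KCl, 50mM Tris-HCl, 1mM EDTA, 1mM DTT, pH 7.5) received compound, then a probe mix of 5 nM fluorescein-DNA and 100nM Texas-615-DNA. Fluorescence polarization was read for both dyes.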
FUS yeast rescue – suppressors of FUS proteinopathy in yeast; S. cerevisiae FUS-expressing, growth rescue, OD600, 24 h; Potency, µM (series often up to 76.6 µM), actives largely listed as activators; hit rate 0.24% among 390,000; note: nearly all actives have a fitted effect of over 55% in size
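Quantitative HTS measuring growth restoration of FUS-toxic yeast. Galactose-induced cells (OD 0.005) were exposed 24hr at 30C to compounds at several concentrations, then absorbance at 600 nm was recorded.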
aSyn rescue – alpha-synuclein toxicity inhibition in yeast; Potency, µM (top dose mostly 46.1 µM), actives largely listed as activators; AID 652106; Yeast expressing alpha-synuclein, growth rescue, BacTiter-Glo, 24 h; hit rate 0.14% among 370,000; note: nearly all actives have a fitted effect of over 65% in size
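Galactose-induced alpha-syn yeast (OD600=0.02, raffinose-pregrown) + pinned cpd, 24 hr, 30 deg C; growth by BacTiter-Glo luminescence. Growth restoration scores as activation.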
TDP43 rescue – inhibitors of TDP-43 toxicity in yeast. TDP-43 expressing yeast growth rescue, BacTiter-Glo, 24 h. Potency, µM (top dose mostly 46.1 µM), most hits filed as activators. hit rate 1.8% among 410,000. AID 652104; note: nearly all actives have a fitted effect of over 50% in size
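Cell-based yeast growth screen: TDP-43 expression induced in galactose, inoculum OD600=0.02 after raffinose pregrowth to mid-log. Read-out BacTiter-Glo luminescence at 24 hr, 30 deg C; inhibition of toxicity seen as signal increase.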
Numbers stand for hits. Unless noted, calls come from the whole dose curve; as a rule, active = well fitted curve in the direction sought with a large enough effect; inconclusive = small, poorly fitted or top-dose-only effect, or another doubt; inactive = no such curve, though single readings can be large; an effect the other way counts as inactive or inconclusive.

`COc1ccc([C@@H]2CC=C(C(=O)O)[C@H](c3ccc(Br)cc3)N2S(=O)(=O)c2ccccc2C)cc1` gave Abeta rescue inactive, ERG Ets-DNA blk inactive, FUS yeast rescue inconclusive, aSyn rescue inactive and TDP43 rescue 35µM.
`COCCNC(=S)N1CCN(c2nc(-c3ccccc3)cs2)CC1` gave Abeta rescue inactive, Mito fusion yeast inactive, ERG Ets-DNA blk inactive, FUS yeast rescue inactive, aSyn rescue inactive and TDP43 rescue inactive.
Screening CCCCN(CCCC)C1=C(C(=O)c2ccccc2)N(CC)S(=O)(=O)c2ccccc21 returned Abeta rescue inconclusive, ERG Ets-DNA blk inactive, FUS yeast rescue inactive, aSyn rescue inconclusive and TDP43 rescue inconclusive.
For COc1ccc(NC(=O)C2Cc3c(-c4ccncc4)ccnc3O2)cc1OC (configuration not stated) the results were Abeta rescue inactive, FUS yeast rescue inactive, aSyn rescue inactive and TDP43 rescue inactive.
For Cn1c(=NN=Cc2ccccc2OCCO)sc2ccccc21 the results were Abeta rescue inactive, FUS yeast rescue inactive, aSyn rescue inactive and TDP43 rescue 13µM.

Assay outcomes from PubChem.
